ATXN2 expr inh: ATXN2 expression inhibition. HEK-293 ATXN2-luciferase reporter, luminescence, 24 h. Potency, µM (top dose mostly 57 µM), hits mostly inhibitors. 0.72% of 360,000 active. AID 1745845; note: nearly all actives have a fitted effect of over 55% in size
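ATXN2-luciferase reporter cells (luciferase flanked by upstream and downstream ATXN2 gene portions) were treated 24 h at 37 °C with compounds at up to 57 uM. SteadyGlo luminescence gave expression; GF-AFC fluorescence gave viability.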
12-LOX inh: inhibitors of human 12S-lipoxygenase ALOX12; purified 12hLO, xylenol orange hydroperoxide absorbance; Potency, µM (series often up to 108 µM), usual class: inhibitors; 1.1% of 580,000 active; AID 1671190
Target sequence (P18054 whole entry, looked up): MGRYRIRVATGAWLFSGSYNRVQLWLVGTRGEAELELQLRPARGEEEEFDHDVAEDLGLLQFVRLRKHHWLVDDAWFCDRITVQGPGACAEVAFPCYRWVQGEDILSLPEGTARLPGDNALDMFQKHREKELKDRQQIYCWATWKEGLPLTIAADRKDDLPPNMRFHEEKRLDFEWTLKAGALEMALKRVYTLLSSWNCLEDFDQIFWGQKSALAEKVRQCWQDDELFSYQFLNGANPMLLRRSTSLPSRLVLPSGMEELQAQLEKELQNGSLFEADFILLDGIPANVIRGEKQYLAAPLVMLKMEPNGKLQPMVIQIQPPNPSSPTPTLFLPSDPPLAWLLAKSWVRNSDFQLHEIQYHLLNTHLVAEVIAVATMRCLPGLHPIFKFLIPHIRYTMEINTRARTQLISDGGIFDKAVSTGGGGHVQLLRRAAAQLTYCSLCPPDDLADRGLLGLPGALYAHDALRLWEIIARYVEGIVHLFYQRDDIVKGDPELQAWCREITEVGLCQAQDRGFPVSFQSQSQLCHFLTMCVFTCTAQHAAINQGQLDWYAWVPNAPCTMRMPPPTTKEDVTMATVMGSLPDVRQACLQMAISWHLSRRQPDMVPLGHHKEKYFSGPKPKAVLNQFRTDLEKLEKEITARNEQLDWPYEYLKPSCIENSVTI
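Purified human 12hLO at 150 nM in 25 mM Hepes, 0.01% Triton X-100, pH 7.0, preincubated 15 min at room temperature with compound. Reaction started with 40 uM arachidonic acid, 30 min at room temperature. Hydroperoxide measured by Fe-xylenol orange, 573/405 nm absorbance ratio.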
S2 tox: reduces viability in counter-screen for ATXN expression inhibitors | S2 cells (HEK-293 line with an ATXN2-luciferase reporter) viability, CellTiter-Fluor protease fluorescence, 24 h | Potency, µM (series often up to 56.7 µM), hits mostly cytotoxic | 0.49% of 400,000 active | AID 651635; note: nearly all actives have a fitted effect of over 40% in size
TGFb SMAD3 inh: blocks TGF-b signaling; Potency, µM (top dose mostly 46.1 µM), actives largely listed as inhibitors; HepG2 CAGA-GFP TGF-b/SMAD3 reporter, GFP fluorescence, 18 h; TGF-beta stimulated, 500 pg/mL final; 1.2% of 410,000 active; AID 588855; note: nearly all actives have a fitted effect of over 65% in size
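Read-out: total well GFP (ex488/em500-530) summed from mean per-cell fluorescence. Cells: HEPG2 CAGA-GFP, 1% FBS DMEM, 18 h at 37 degrees C with 500 pg/mL final TGF-beta. Unstimulated wells served as the full-inhibition control; stimulated DMSO wells = 0%.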
HepG2 tox-1: counter-screen for TGF-b inhibitors: cytotoxicity in HepG2 cells; HepG2 CAGA-GFP viability, ATP luminescence, 18 h; Potency, µM (doses to about 46.1 µM), hits mostly cytotoxic; 0.76% of 410,000 active; AID 588856
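HepG2 CAGA-GFP cells (1000/well, DMEM with 1% FBS) received compound, then TGF-beta at 500 pg/mL final, and were incubated 18 hours at 37 degrees C. Viability was read by CellTiter-Glo luminescence. Media-only wells were set as complete cell-killing and DMSO as no toxicity.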
TGFb CAGA inh: confirmation of TGF-b signaling inhibitors in HepG2 reporter cells; AID 720534; shares compounds with TGFb SMAD3 inh; Potency, µM (titrated, usually from 46.1 µM), usual class: inhibitors; HepG2 CAGA-GFP TGF-b reporter, GFP fluorescence, 18 h; cells stimulated with TGF-beta, 500 pg/mL; 63% of 1,600 active; note: nearly all actives have a fitted effect of over 65% in size
HepG2 tox-2: counter-screen for TGF-b inhibitors: cytotoxicity in HepG2 cells. shares compounds with TGFb SMAD3 inh. HepG2 CAGA-GFP viability, ATP luminescence, 18 h; cells stimulated with TGF-beta, 500 pg/mL. Potency, µM (titrated, usually from 46.1 µM), most hits filed as inhibitors. 27% of 1,600 active; note: nearly all actives have a fitted effect of over 70% in size
CCL64 TGFb inh: blocks TGF-b signaling in CCL64 reporter cells; CCL64 CAGA-GFP reporter, TGF-b stimulated, GFP fluorescence, 18 h; 41% of 1,600 active; Potency, µM (highest dose often 46.1 µM), most hits filed as inhibitors; shares compounds with TGFb SMAD3 inh; note: nearly all actives have a fitted effect of over 65% in size
TGFb COP inh: TGF-b inhibition validated with COP promoter | shares compounds with TGFb SMAD3 inh | HepG2 COP-GFP TGF-b reporter, GFP fluorescence, 18 h; cells stimulated by added recombinant TGF-beta | Potency, µM (doses to about 46.1 µM), actives largely listed as inhibitors | 3% of 1,600 active; note: nearly all actives have a fitted effect of over 70% in size
Numbers stand for hits; 0 = inactive; ? = inconclusive; - = not tested or not shown. Most compounds without a hit are left out; they make up all but 2.7% or so of the library. Calls come from the whole dose curve; as a rule, active = well fitted curve in the direction sought with a large enough effect; inconclusive = small, poorly fitted or top-dose-only effect, or another doubt; inactive = no such curve, though single readings can be large; an effect the other way counts as inactive or inconclusive.

SMILES	ATXN2 expr inh	12-LOX inh	S2 tox	TGFb SMAD3 inh	HepG2 tox-1	TGFb CAGA inh	HepG2 tox-2	CCL64 TGFb inh	TGFb COP inh
CC(=O)N(Cc1ccc(F)cc1)C1=C(NCc2ccccc2)C(=O)c2ccccc2C1=O	11µM	-	22µM	6.3µM	3.2µM	7.3µM	3.7µM	3.7µM	?
CC(=O)c1ccc(Nc2nc(N3CCOCC3)nc(N3CCOCC3)n2)cc1	0	0	0	0	0	-	-	-	-
CC(C)c1ccc(/C=C/C(=O)NC(=S)NN2CCOCC2)cc1	0	?	0	0	0	-	-	-	-
O=C(CN(CCc1ccccc1)S(=O)(=O)c1ccc(Cl)cc1)N/N=C/c1ccc2c(c1)OCO2	0	0	?	?	0	?	0	0	0
CC(C)C[C@@H](CN1CCCC1CN1C(=S)NC[C@@H]1Cc1ccc(O)cc1)N1C[C@H](Cc2ccc(O)cc2)N(CC2CCCCC2)C1=S (some centres undefined)	?	?	?	10µM	0	8.2µM	?	?	?
C[C@]12c3[nH]c4cc(-c5ccco5)ccc4c3CCN1C(=O)[C@@H](CC(=O)NCCC1=CCCCC1)C[C@@H]2C(=O)N1CCOCC1	0	-	?	11.2µM	0	?	?	?	0
COC(=O)c1ccc2nc(-c3ccc(C#N)cc3)c(Cc3ccsc3)n2c1	0	?	0	-	-	-	-	-	-
CC(C)c1ccc(CNCC2CCCO2)cc1 (centres undefined)	-	0	-	-	-	-	-	-	-
COc1cccc(-c2cnc3c(NC=O)cc(-c4ccc(S(C)(=O)=O)cc4)cn23)c1	0	0	0	1.8µM	0	4.6µM	0	2.1µM	0
O=C(CCNc1ccc(F)cc1)c1cccc([N+](=O)[O-])c1	0	0	0	?	0	-	-	-	-
N#Cc1c(N2CCN(C(=O)C(=O)NCCO)CC2)nc(-c2ccccc2)c2c1CCCC2	-	0	-	-	-	-	-	-	-
O=[N+]([O-])c1c(Nc2ccc(O)cc2)cc(Cl)c2nonc12	-	?	-	2.8µM	5µM	3.3µM	3.7µM	2.9µM	4.6µM
CN(C)C(=O)c1cccc(-c2cnc3c(NC=O)cc(-c4ccccc4Cl)cn23)c1	0	0	11µM	13µM	0	16µM	0	?	0
Cc1ccc(SCCNC(=O)c2ccc(C)c(S(=O)(=O)Nc3cccc(C)c3)c2)cc1	?	0	?	13µM	0	?	?	?	0
O=C(Oc1ccc(Cl)c2cccnc12)c1ccco1	0	0	0	8.9µM	0	0	0	0	0
CSc1ccc(NC(=O)c2cc3c(s2)CN(C2CC2)C3)cc1	-	0	-	-	-	-	-	-	-
O=c1[nH]c2ccc(Br)cc2o1	0	0	0	0	0	-	-	-	-
COc1ccc(CNC(=O)c2c(C)oc3c2C(=O)c2ccccc2C3=O)cc1	?	?	0	1µM	0.89µM	0.65µM	1µM	5.2µM	2.1µM
O=C(c1ccccc1)c1ccc(OCC(=O)N(Cc2nc3ccccc3c(=O)[nH]2)CC2CCCO2)cc1 (centres undefined)	-	0	-	-	-	-	-	-	-
CC(C)C[C@H]1CNC(=S)N1C[C@H]1CCCN1C[C@H](Cc1ccc(O)cc1)N1C[C@H](CC(C)C)N(CC2CCCCCC2)C1=S	?	0	10µM	6.3µM	0	4.6µM	?	10µM	0
O=C1CCCN1CCCNC(=S)Nc1ccc(Nc2ccccc2)cc1	0	0	0	0	0	-	-	-	-
O=C(CSc1ccccc1F)NC(=O)C1CCCCC1	-	0	-	-	-	-	-	-	-
